A short description of assay [1]: qHTS assay to identify small molecule agonists of the vitamin D receptor (VDR) signaling pathway - cell viability counter screen (AID 743224). Also: nearly all actives have a fitted effect of over 50% in size. Also: potency is read from the fitted curve at half-maximal effect. The gist of the method: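 VDR-bla cell line, quantitative HTS format; 16 h compound incubation (37C, 5% CO2); ATP-based CellTiter-Glo luminescence measured in the reporter assay wells.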
Background: Quantitative high-throughput screening tests each substance at several concentrations.

The nature of assay [2]: qHTS assay to identify small molecule antagonists of the vitamin D receptor (VDR) signaling pathway - cell viability counter screen (AID 743225). Also: nearly all actives have a fitted effect of over 50% in size. In a few lines:
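HEK293T VDR-bla; cpd + 1a,25-(OH)2D3 3 nM final, 16 h 37C/5% CO2; B/G FRET substrate 2 h RT; then CellTiter-Glo 30 min RT, luminescence.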

Assay [3] in a line: qHTS assay to identify small molecule agonists of the NFkB signaling pathway (AID 1159509; active = well fitted curve in the direction sought with a large enough effect in the signal ratio in the repeat runs, not every such curve was filed as active; the % refers to the signal ratio). The gist of the method:
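ME-180 NFkB-bla, 2,000 cells/well, overnight plating; cpd pinned in DMSO, 5 h 37 C; B/G FRET substrate 1.5 h RT; ex 405, em 460/530 nm.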

The nature of assay [4]: qHTS assay to identify small molecule agonists of the endoplasmic reticulum stress response signaling pathway (AID 1159516; active = well fitted activation curve with a large enough effect in the signal ratio in the repeat runs, not every such curve was filed as active; the % refers to the signal ratio). The gist of the method:
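ER stress element reporter (bla) in HeLa. 1,500 cells/well, overnight attachment; 5 hr compound; 2 hr RT substrate; dual-emission fluorescence.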

A short description of assay [5]: qHTS assay to identify small molecule agonists of the endoplasmic reticulum stress response signaling pathway - cell viability counter screen (AID 1159517; calls by dose curve;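 also: HeLa cells carrying an ER stress response element beta-lactamase reporter; nearly all actives have a fitted effect of over 50% in size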). In a few lines:
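CellTiter-Glo was added to wells already read for beta-lactamase FRET, and luminescence was recorded 30 min later. Cells: ESRE-bla HeLa, 1,500 per well, compound exposure 5 hr at 37 C.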

The nature of assay [6]: qHTS assay to identify small molecule antagonists of the retinoid-related orphan receptor gamma (ROR-gamma) signaling pathway - cell viability counter screen (AID 1159520). Also: nearly all actives have a fitted effect of over 50% in size. Also: potency is read from the fitted curve at half-maximal effect. In a few lines: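 Tet-on ROR gamma CHO cells (1,000/well) were plated 4 hr, given compounds in DMSO for 2 hr at 37 C, then induced with 1 uM final doxycycline for 16 hr. Viability was read as ATP by CellTiter-Glo luminescence after 30 min.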

In assay [7] the target is Nuclear receptor ROR-gamma (Homo sapiens) (UniProt P51449). Description: qHTS assay to identify small molecule antagonists of the retinoid-related orphan receptor gamma (ROR-gamma) signaling pathway (AID 1159521; also: nearly all actives have a fitted effect of over 50% in size; also: potency is read from the fitted curve at half-maximal effect). In a few lines:
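Cells were plated, rested 4 h at 37 C, exposed to compounds for 2 h, then given 1 uM final doxycycline hyclate to induce RORγ expression. After 16 h, ONE-Glo luminescence from the ROR response element reporter was measured.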

Assay [8] in a line: qHTS assay to identify small molecule agonists of the AP-1 signaling pathway - cell viability counter screen (AID 1159525; calls by dose curve; also: nearly all actives have a fitted effect of over 55% in size). The gist of the method: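 ME-180 AP-1-bla, 2500 cells/well, Opti-MEM + 0.5% dialyzed FBS; overnight 37 °C; cpd 15-pt titration, 5 h 37 °C; CellTiter-Glo 30 min RT; luminescence read; normalised to TOAB and DMSO controls.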
Assay [9] in a line: qHTS assay to identify small molecule agonists of the AP-1 signaling pathway (AID 1159526; calls by dose curve; also: potency is read from the fitted curve at half-maximal effect).
A short description of assay [10]: qHTS assay to identify small molecule agonists of the RXR signaling pathway - cell viability counter screen (AID 1159529). Also: nearly all actives have a fitted effect of over 50% in size. Also: potency is read from the fitted curve at half-maximal effect. In a few lines:
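Steps: seed RXR-alpha-UAS-bla HEK 293T cells in assay medium containing 2% charcoal-stripped FBS; incubate 5 hr; add compounds in DMSO; incubate 16 hr at 37 C; after the bla read, add CellTiter-Glo and read luminescence at 30 min.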

A short description of assay [11]: qHTS assay to identify small molecule antagonists of the retinoid acid receptor (RAR) signaling pathway - cell viability counter screen (AID 1159551). Also: nearly all actives have a fitted effect of over 35% in size. In a few lines:
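Following overnight attachment, C3RL4 reporter cells received DMSO-dissolved compounds and then retinol (1 uM final). Six hours later at 37 C, ATP content was measured by CellTiter-Glo luminescence.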

The nature of assay [12]: qHTS assay to identify small molecule antagonists of the retinoic acid receptor (RAR) signaling pathway (AID 1159552; also: nearly all actives have a fitted effect of over 50% in size). The gist of the method:
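Retinol at 1 uM final stimulated RARE-luciferase expression in C3RL4 cells exposed to test compounds for 6 hr at 37 C. Reduced luminescence, read 30 min after detection reagent, indicated pathway antagonism.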

Assay [13] in a line: qHTS assay to identify small molecule agonists of the retinoic acid receptor (RAR) signaling pathway (AID 1159553). Also: potency is read from the fitted curve at half-maximal effect. The settings on record: C3RL4 RARE luciferase reporter, agonist, 6 h; activation: at 73.3 µM (top of the series). In a few lines:
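Cell line C3RL4, RARE luciferase reporter. Treatment: compounds in DMSO, 6 hr, 37 C, 5% CO2, after overnight plating. Detection: luminescence, 30 min RT after reagent.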

For assay [14], the target named is Retinoic acid receptor RXR-alpha (Homo sapiens) (UniProt P19793). Description: qHTS assay to identify small molecule agonists of the RXR signaling pathway (AID 1159527; calls by dose curve; also: nearly all actives have a fitted effect of over 35% in size; also: potency is read from the fitted curve at half-maximal effect). In a few lines:
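Cells plated at 2,000/well, rested 5 hr at 37 C, pin-dosed with DMSO compound solutions, incubated 16 hr, then loaded with B/G FRET substrate for 2 hr at RT before dual-emission fluorescence reading.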

Inconclusive results are not listed. Calls of active or inactive are those of the source. Unless noted, calls follow the shape of the dose curve; as a rule, active = well fitted curve in the direction sought with a large enough effect in the repeat runs; inconclusive = weak or mixed curves; inactive = no such curve, though single readings can be large; an effect the other way counts as inactive or inconclusive.

Sequence of Retinoic acid receptor RXR-alpha (Homo sapiens) (P19793 whole entry, looked up): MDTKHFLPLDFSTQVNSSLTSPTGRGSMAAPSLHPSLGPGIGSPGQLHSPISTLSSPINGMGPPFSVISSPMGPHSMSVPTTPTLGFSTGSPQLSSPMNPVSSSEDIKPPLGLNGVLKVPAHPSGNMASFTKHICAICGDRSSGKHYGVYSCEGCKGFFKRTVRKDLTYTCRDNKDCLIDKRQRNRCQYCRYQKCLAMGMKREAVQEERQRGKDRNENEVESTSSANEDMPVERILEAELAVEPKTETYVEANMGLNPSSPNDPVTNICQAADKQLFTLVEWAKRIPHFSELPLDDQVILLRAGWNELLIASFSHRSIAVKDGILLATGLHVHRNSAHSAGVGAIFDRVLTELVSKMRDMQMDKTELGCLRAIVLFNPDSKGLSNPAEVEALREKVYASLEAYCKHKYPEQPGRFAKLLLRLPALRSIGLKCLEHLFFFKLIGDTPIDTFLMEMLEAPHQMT

Take `O=C(/C=C/c1ccccc1)OCCc1ccccc1`: the Potency entry in [1], in [2], in assay [3], in [4], in [5] and in [6] was “inactive” throughout. In addition, the Potency result in [7], in assay [8], in assay [9], in assay [10], in assay [11] and in assay [12] was “inactive” each time. Moreover, the Potency in assay [13] was 2.73 µM (active).
As for `C=C1C[C@@]23CC[C@H]4[C@@](C)(CCC[C@@]4(C)C(=O)O[C@@H]4O[C@H](CO)[C@@H](O)[C@H](O)[C@H]4O)[C@@H]2CC[C@]1(O[C@@H]1O[C@H](CO)[C@@H](O)[C@H](O[C@@H]2O[C@H](CO)[C@@H](O)[C@H](O)[C@H]2O)[C@H]1O[C@@H]1O[C@H](CO)[C@@H](O)[C@H](O)[C@H]1O)C3`, the Potency entry in assay [1], in assay [3], in assay [4], in assay [5], in [6] and in assay [7] was “inactive” each time. For the same molecule, the Potency entry in assay [9], in assay [14], in [10], in [11], in [12] and in assay [13] was “inactive” in each case.
In the case of `O=C1c2ccccc2C(=O)C1c1ccc(Br)cc1`, the Potency result in assay [1], in [2], in [3], in assay [4], in assay [5] and in assay [6] was “inactive” each time. Also, the Potency result in assay [7], in [9], in assay [10], in assay [11], in assay [12] and in [13] was “inactive” throughout.
As for `CCCCCC[C@@H](O)C/C=C\CCCCCCCC(=O)OCC(O)CO` (some centres not stated), the Potency result in assay [1], in assay [2], in assay [3], in assay [4], in assay [5] and in assay [6] was “inactive” throughout. Moreover, the Potency result in assay [7], in [8], in assay [11], in assay [12] and in [13] was “inactive” in each case. The Potency in assay [14] was 49 µM (active).
On to `O=C(O)CCCCCCCCCCCBr`, for which the Potency entry in [1], in [3], in assay [4], in [5], in assay [6] and in [7] was “inactive” in each case. The Potency result in [8], in assay [9], in assay [14], in assay [11] and in assay [12] was “inactive” throughout.
With `CN1CCCC(n2nc(Cc3ccc(Cl)cc3)c3ccccc3c2=O)CC1` (configuration not stated), the Potency entry in [3], in [4], in assay [5], in [6], in assay [7] and in assay [8] was “inactive” each time. Further, the Potency result in assay [11] and in assay [13] was “inactive” in each case. The Potency in [9] is 12 µM (active); in [10] it was 5.35 µM (active).
For the molecule `CC(C)=CCC1C(=O)N(c2ccccc2)N(c2ccccc2)C1=O`, the Potency entry in assay [1], in assay [2], in assay [3], in [4], in assay [5] and in [6] was “inactive” in each case. In addition, the Potency entry in [7], in assay [8], in [9], in [10], in assay [11] and in assay [12] was “inactive” in each case. For the same molecule, the Potency result in assay [13] is “inactive”.
For the molecule `O=c1c(O)c(-c2ccc(O)cc2)oc2cc(O)cc(O)c12`, the Potency entry in assay [1], in assay [2], in assay [3], in [4], in assay [5] and in [6] was “inactive” throughout. The Potency entry in assay [7], in assay [8], in assay [9], in assay [14], in assay [10] and in [12] was “inactive” throughout. In addition, the Potency in assay [13] is 18.4 µM (active).
As for `CC(C)C[C@H](NC(=O)[C@H](CCc1ccccc1)NC(=O)CN1CCOCC1)C(=O)N[C@@H](Cc1ccccc1)C(=O)N[C@@H](CC(C)C)C(=O)[C@@]1(C)CO1`, the Potency result in assay [3], in assay [4], in assay [5], in assay [8], in assay [9] and in [10] was “inactive” in each case. For the same molecule, the Potency result in [11] and in assay [12] was “inactive” in each case. For the same molecule, the Potency in [6] was 0.75 µM (active); in assay [7], 1.19 µM (active); in assay [13], 0.0473 µM (active).
Consider `CN1CC(=O)N2[C@H](c3ccc4c(c3)OCO4)c3[nH]c4ccccc4c3C[C@@H]2C1=O`, for which the Potency result in [1], in assay [2], in assay [3], in assay [4], in assay [5] and in assay [6] was “inactive” in each case. Besides, the Potency entry in assay [7], in assay [9], in [14], in assay [10], in assay [11] and in assay [12] was “inactive” throughout. In assay [13], the Potency entry is “inactive”.
In the case of `C[C@H]1C[C@H](O)c2ccsc2S1(=O)=O`, the Potency result in assay [1], in assay [2], in assay [3], in assay [4], in assay [5] and in [6] was “inactive” in each case. Also, the Potency result in [7], in assay [9], in assay [14], in assay [10], in assay [11] and in assay [12] was “inactive” throughout. Further, the Potency result in assay [13] is “inactive”.
In the case of `N#[N+]c1ccc2c(S(=O)(=O)[O-])cccc2c1O`, the Potency result in [1], in [2], in assay [3], in assay [4], in assay [5] and in assay [6] was “inactive” throughout. Moreover, the Potency result in [7], in [9], in assay [14], in [10], in assay [11] and in assay [12] was “inactive” each time. Besides, in assay [13], the Potency entry is “inactive”.
Regarding `Brc1cc(Br)c(Oc2cc(Br)c(Br)cc2Br)cc1Br`, the Potency in [1] is 23.9 µM (active). The Potency result in assay [2], in assay [3], in [4], in assay [5], in assay [6] and in [7] was “inactive” in each case. Moreover, the Potency result in assay [8] and in assay [11] was “inactive” throughout.
In the case of `CC1=C(CC=O)C(C)(C)CCC1`, the Potency entry in assay [1], in assay [2], in assay [3], in [4], in assay [5] and in assay [6] was “inactive” each time. Besides, the Potency result in assay [7], in assay [8], in [9], in [14], in [10] and in [11] was “inactive” throughout.
Turning to `CO/N=C(/C(=O)N[C@@H]1C(=O)N2C(C(=O)O)=C(COC(N)=O)CS[C@H]12)c1ccco1`, the Potency entry in [1], in [2], in [3], in assay [4], in assay [5] and in [6] was “inactive” in each case. For the same molecule, the Potency entry in assay [7], in assay [8], in assay [14], in assay [10], in assay [11] and in assay [12] was “inactive” in each case. Also, the Potency result in assay [13] was “inactive”.
Take `Cc1cc(O)c(C)c(C)c1O`: the Potency in assay [1] was 29.8 µM (active). The Potency result in [3], in [4], in assay [5], in assay [6], in assay [7] and in assay [8] was “inactive” throughout. The Potency entry in [9], in [14], in assay [10] and in [11] was “inactive” each time.
For `Cc1ccc(OC(=O)c2ccccc2O)cc1`, the Potency entry in assay [3], in assay [4], in [5], in assay [6], in [7] and in assay [9] was “inactive” each time. Further, the Potency result in assay [10], in assay [11] and in assay [12] was “inactive” each time. In addition, the Potency in assay [13] was 6.86 µM (active).
Take `CCOC(C)=O`: the Potency entry in assay [1], in assay [2], in assay [3], in [4], in [5] and in assay [6] was “inactive” throughout. The Potency entry in [7], in [9], in assay [14], in [10], in assay [11] and in [12] was “inactive” throughout. In assay [13], the Potency entry is “inactive”.
For `CCCC(=O)C(=O)O`, the Potency entry in [1], in assay [2], in assay [3], in [4], in [5] and in assay [6] was “inactive” each time. The Potency result in assay [7], in assay [9], in [14], in assay [10], in assay [11] and in assay [12] was “inactive” in each case. For the same molecule, in [13], the Potency entry was “inactive”.

Source of the values: PubChem BioAssay (Tox21).
